Only some compounds are listed: those with a hit (about 7.8% of all), similar ones and a draw of the others.
HCV inhibitor – qHTS Assay for Inhibitors of Hepatitis C Virus (HCV); Huh7.5.1 HCVcc-Cre infection, luciferase reporter, 44 h; Potency, µM (highest dose often 41.8 µM), without a hit: top-dose activity change, negative = inhibition, actives largely listed as inhibitors; 340,000 compounds, 3.4% hits; AID 651820, 2012; active means well fitted inhibition curve with a large enough effect; inconclusive means small, poorly fitted or top-dose-only effect, or another doubt; inactive means no such curve, though single readings can be large or run the other way; further: potency means the concentration at half of the fitted maximal effect
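Infectious HCVcc-Cre (~0.5 moi) was added to cells just after compound, with cells seeded 4 h earlier at 1,000 per well. Luciferase activity after 44 h culture reported infection; substrate was incubated 15 min at room temperature before reading.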
LASV entry inh – qHTS for Inhibitors of binding or entry into cells for Lassa Virus | Lassa virus pseudotype entry inhibition, cell reporter | Potency, µM (doses to about 37.9 µM), without a hit: at the highest dose activity change, negative = inhibition, most hits filed as inhibitors | 300,000 compounds, 1.2% hits | AID 540256, 2011; calls by dose curve; tested in HEK293 cells; further: potency means the concentration at half of the fitted maximal effect; nearly all actives have a fitted effect of over 50% in size
Vaccinia mCherry – qHTS for Stage-Specific Inhibitors of Vaccinia Orthopoxvirus: mCherry Reporter Primary qHTS; Vaccinia virus mCherry reporter infection, fluorescence; Potency, µM (top dose mostly 36.5 µM), without a hit: at the top dose activity change, negative = inhibition, usual class: inhibitors; 310,000 compounds, 0.63% hits; calls by dose curve; tested in A549 cells; further: potency means the concentration at half of the fitted maximal effect; nearly all actives have a fitted effect of over 35% in size
Vaccinia Venus – qHTS for Stage-Specific Inhibitors of Vaccinia Orthopoxvirus: Venus Reporter Primary qHTS. 330,000 compounds, 0.46% hits. Vaccinia virus Venus reporter expression, fluorescence. Potency, µM (titrated, usually from 36.5 µM), inactives show top-dose activity change, negative = inhibition, hits mostly inhibitors. AID 720580, 2013; calls by dose curve; tested in A549 cells; further: potency means the concentration at half of the fitted maximal effect; nearly all actives have a fitted effect of over 30% in size
HCMV antiviral – qHTS Assay for inhibitors of the human cytomegalovirus (HCMV); HFF cells, HCMV-luciferase reporter, 72 h; hits give low values; activity change, negative = inhibition, % at 57.5 µM; 410,000 compounds, 4.5% hits; AID 1259415, 2018; in the data active means activity change below about -60%; inconclusive means no clear call, values can overlap the other calls; inactive means above about -39%
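Steps: HFFs plated, 16 h 37C; compounds added; HCMV-luciferase added to MOI 1 PFU/cell; 72 h 37C; OneGlo reagent, 5 min room temperature; luminescence read, normalized to controls.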
MARV entry inh – qHTS for inhibitors of binding or entry into cells for Marburg Virus. AID 540276, 2011. Potency, µM (highest dose often 37.8 µM), for inactives: at the top dose activity change, negative = inhibition, hits mostly inhibitors. 300,000 compounds, 1.8% hits. Marburg virus pseudotyped entry inhibition, cell reporter; calls by dose curve; tested in HEK293 cells; further: potency means the concentration at half of the fitted maximal effect
Starred values were filed as active, the others as inactive; i = inactive; ? = inconclusive; . = no result given; + = active, no number; ! = not confirmed by another sample; [ ] = dose if it differs, or a comment. On the % scale 0 is the no-effect control and ±100 the full control effect.

SMILES | HCV inhibitor | LASV entry inh | Vaccinia mCherry | Vaccinia Venus | HCMV antiviral | MARV entry inh
CC(=O)Nc1ccc(S(=O)(=O)N2CCN(C(=O)N3CCCCCC3)CC2)cc1 | 4% | ? | . | 2% | -69* | ?
C=CCOC(=O)C1(C(NC(=O)OC)c2ccccc2)C(=O)Cc2ccccc21 (stereo not given) | . | . | . | . | . | -21%[14.2 µM]
COc1cccc(CNC(=O)c2c(OC)cc(=O)n3c2CCN(C(=O)c2ccc(Cl)cc2)CC3)c1 | . | . | i | 0% | . | .
C=C[C@@H]1c2cc(C)ccc2N(S(=O)(=O)c2ccc(C)cc2)[C@H](c2ccc(C(C)(F)F)cc2)C1(C#N)C#N | . | . | -12% | -6% | . | .
COc1cc(-c2cc(=O)c3c(O)cc(O)cc3o2)cc(OC)c1OC | . | . | . | . | 10 | .
CCc1ccc(C(=O)Nc2nc3ccccc3[nH]2)cc1 | ? | ? | -10% | ? | -101* | ?
Cc1ccc(Sc2ncnc(N)c2[N+](=O)[O-])cc1 | -1% | 0% | -18% | -9% | -17 | -42%
O=C(Cc1cscn1)N1CCOc2ccc(CN3CCN(c4ccccn4)CC3)cc2C1 | . | . | -9% | -2% | . | .
CN(C)c1ccc(/C=C/c2ccnc3ccc(I)cc23)cc1 | . | . | -20% | 25% | . | .
CCOc1ccc(C(C)=O)cc1CSC(=N)N | -30% | -6%[46.1 µM] | -3% | -3% | 47 | ?
Fc1ccc(C2CCNCC2COc2ccc3c(c2)OCO3)cc1 (stereo not given) | 14µM* | ? | ? | -22% | -34 | ?
Cc1cc(C)c(C#N)c(SCCS(=O)(=O)c2ccc(Cl)cc2)n1 | ? | ? | 4.5µM* | ? | ? | -18%[46.1 µM]
O=C(CSc1oc(-c2cccs2)nc1S(=O)(=O)c1ccccc1)Nc1ccc(F)cc1 | . | 10%[46.1 µM] | -15% | -12% | -12 | 20%[46.1 µM]
O=C(c1cc2nc(-c3ccc(F)cc3)cc(C(F)(F)F)n2n1)N1CCCCC1c1cccnc1 (stereo not given) | 7.9µM* | ? | ? | ? | -90* | ?
O=C(CCc1nc2ccccc2s1)N1CCOc2ccc(CN3CCc4sccc4C3)cc2C1 | . | . | -16% | 0% | . | .
COc1cc(C2C3=C(COC3=O)Oc3cc4c(cc32)OCO4)cc(OC)c1O (stereo not given) | -18% | ? | 32µM* | ? | -79* | ?
COc1ccccc1C1C(C(N)=O)=C(C)Nc2nc(SCc3ccccc3F)nn21 (stereo not given) | . | 8%[46.1 µM] | -12% | -11% | -27 | ?
Cc1cccc(N2C(S)=C(C#N)C(=O)NC23CCCCC3)c1 | 1% | -2% | -6% | -2% | ? | -4%
O=C(N/N=C/c1cccc2cccnc12)c1ccccc1O | ? | . | . | . | -103* | .
O=C(NC(c1ccccc1)c1c(O)ccc2ccccc12)c1ccccc1Cl (stereo not given) | 14µM* | ? | . | . | 17 | -28%
Fc1ccc(CCNC(=S)Nc2ccc(F)c(Cl)c2)cc1 | ? | ? | ? | ? | -66* | 4%[46.1 µM]
Cc1ccc(C(C)C)c(OCC(=O)NC(=S)Nc2ccccc2N2CCOCC2)c1 | . | -26% | -14% | 0% | 126 | -14%
COc1ccc(CN2CC(=O)N(c3cc(Cl)ccc3OC)C2=S)cc1OC | 11µM* | . | . | . | -29 | .
O=C(CSc1nc2c(c(=O)[nH]1)CCC2)Nc1cc(C(F)(F)F)ccc1Cl | . | -22%[46.1 µM] | 5% | 3% | 3 | -1%[46.1 µM]
Cc1ccc2nc(-c3ccccc3F)c(Nc3ccc(Cl)cc3)n2c1 | . | 16%[46.1 µM] | -15% | -20% | -24 | -12%[46.1 µM]
SMILES | HCV inhibitor | LASV entry inh | Vaccinia mCherry | Vaccinia Venus | HCMV antiviral | MARV entry inh
Cn1c(=O)c2c(ncn2Cc2ccc(Cl)c(Cl)c2)n(C)c1=O | ? | -15% | . | . | -70* | ?
Cc1cc(SCC(=O)O)nc2ccccc12 | 6% | 17% | i | -1% | 11 | ?
OCCNCCCCOc1cccc(Br)c1 | -20% | ? | -12% | -10% | -32 | ?
CC(C)NC(=O)NC(=O)COC(=O)c1ccccc1O | 13% | 7%[46.1 µM] | -1% | -2% | 24 | -3%[46.1 µM]
CC1CCN(C(=O)c2ccc3c(c2)N(Cc2ccccc2)C(=O)c2ccccc2S3(=O)=O)CC1 | . | -24%[46.1 µM] | -13% | -6% | -61* | ?
Cc1cccn2c(=O)c3cc(S(=O)(=O)c4ccc(F)cc4)c(=N)n(Cc4ccco4)c3nc12 | 2.8µM* | ? | -14% | -6% | -13 | ?
Nc1cc(=O)[nH]c(=O)n1Cc1ccccc1 | 12% | 0% | i | -10% | 3 | 1%
N/C(=N/OC(=O)c1cccc([N+](=O)[O-])c1)c1cccc([N+](=O)[O-])c1 | ? | -1% | i | 1% | 39 | ?
Cc1ccc(NC(=O)Nc2ccc3nc(N4CCN(C)CC4)cc(C)c3c2)cc1C | . | ? | -27% | -22% | -100* | .
CC(C)c1ccc(/C=N/n2c(COc3ccccc3)n[nH]c2=S)cc1 | 19% | 1.6µM* | i | -6% | 27 | ?
CC(=O)n1cc(C(C[N+](=O)[O-])SCCN)c2ccccc21 (stereo not given) | ? | ? | . | . | . | 21µM*
c1ccc(C(c2ccccc2)N2CCN(c3nc4ccccc4n4cnnc34)CC2)cc1 | ? | ? | -7% | -17% | -99* | ?
CCC(=O)N1N=C(c2cccs2)CC1c1ccc(C)cc1 (stereo not given) | -15% | . | . | . | 21 | .
CCOC(=O)c1c(NC(=O)COc2cccc3c2CCN(Cc2ccc(F)cc2)C3=O)sc2c1CCC2 | 2% | . | . | . | . | 3%
CC1=Nc2cc(C(=O)NCc3ccco3)ccc2Sc2ccc(C)cc21 | ? | ? | ? | ? | -92* | -41%
CC(=O)c1c(C)oc2ccc(N(C(C)=O)S(=O)(=O)c3ccc(F)cc3C)cc12 | ? | -3% | i | -7% | 2 | -21%
CN(C)CCNC(=O)c1cccc2nc3cccc(F)c3nc12 | ? | -9% | ? | 3.2µM* | -99* | ?
